What all share (experiment): DAPPL (digital affinity profiling via proximity ligation, sequencing); 10 mM Tris-HCl pH 7.5, 50 mM NaCl, 1 mM DTT, 4% glycerol, room temperature, 30 min; GST-TFs on glutathione beads, 16-mer random dsDNA library, 0.1% formaldehyde crosslink after washing; high values mean tight binding
For one experiment, the target named is T1, FLI1 (Homo sapiens, UniProt Q01543 1-452).
T1 sequence: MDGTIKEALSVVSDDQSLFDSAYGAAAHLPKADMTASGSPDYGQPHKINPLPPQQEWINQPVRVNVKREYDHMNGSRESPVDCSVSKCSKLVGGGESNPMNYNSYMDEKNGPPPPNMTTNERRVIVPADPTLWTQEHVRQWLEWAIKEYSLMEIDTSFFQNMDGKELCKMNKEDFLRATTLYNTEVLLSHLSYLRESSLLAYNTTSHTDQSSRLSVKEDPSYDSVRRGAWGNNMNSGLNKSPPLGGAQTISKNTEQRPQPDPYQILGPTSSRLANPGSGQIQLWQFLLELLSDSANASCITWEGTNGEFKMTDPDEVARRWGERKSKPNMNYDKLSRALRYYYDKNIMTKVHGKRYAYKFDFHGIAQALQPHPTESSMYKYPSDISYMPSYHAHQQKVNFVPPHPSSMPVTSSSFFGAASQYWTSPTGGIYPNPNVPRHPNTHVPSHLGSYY
As to conditions: protein: recombinant; tags: N-terminal GST; dsDNA, one strand shown. The essentials:
(§1)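 Each value of binding signal is a hexamer's read frequency for a factor divided by the same hexamer's frequency in the tag-only sample. Barcoded, bead-captured GST fusions of human transcription factors made in yeast were pooled with that sample and incubated with 200 nmole of a random double-stranded 16-mer DNA library in Tris/NaCl/DTT/glycerol buffer at room temperature for 30 min. Washing, 0.1% formaldehyde crosslinking, proximity ligation, PCR and Illumina NextSeq500 sequencing followed.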

The next experiment concerns the target T2, GABPA (Homo sapiens, UniProt Q06546 1-454).
T2 sequence: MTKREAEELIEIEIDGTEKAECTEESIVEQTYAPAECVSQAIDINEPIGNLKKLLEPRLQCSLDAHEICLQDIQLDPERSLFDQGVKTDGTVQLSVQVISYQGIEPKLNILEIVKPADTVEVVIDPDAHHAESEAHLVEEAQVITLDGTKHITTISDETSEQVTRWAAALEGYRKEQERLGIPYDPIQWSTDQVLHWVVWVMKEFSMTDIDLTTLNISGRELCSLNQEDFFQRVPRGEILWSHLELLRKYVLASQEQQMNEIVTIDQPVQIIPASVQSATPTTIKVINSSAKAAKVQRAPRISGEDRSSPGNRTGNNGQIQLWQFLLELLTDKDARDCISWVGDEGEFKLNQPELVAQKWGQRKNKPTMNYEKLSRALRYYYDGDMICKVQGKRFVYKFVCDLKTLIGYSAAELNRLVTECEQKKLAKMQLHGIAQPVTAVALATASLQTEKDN
To be noted: protein: recombinant; tags: N-terminal GST; dsDNA, one strand shown. The essentials: as §1

In a further experiment the target is T3, ERG (Homo sapiens, UniProt P11308 1-479).
T3 sequence: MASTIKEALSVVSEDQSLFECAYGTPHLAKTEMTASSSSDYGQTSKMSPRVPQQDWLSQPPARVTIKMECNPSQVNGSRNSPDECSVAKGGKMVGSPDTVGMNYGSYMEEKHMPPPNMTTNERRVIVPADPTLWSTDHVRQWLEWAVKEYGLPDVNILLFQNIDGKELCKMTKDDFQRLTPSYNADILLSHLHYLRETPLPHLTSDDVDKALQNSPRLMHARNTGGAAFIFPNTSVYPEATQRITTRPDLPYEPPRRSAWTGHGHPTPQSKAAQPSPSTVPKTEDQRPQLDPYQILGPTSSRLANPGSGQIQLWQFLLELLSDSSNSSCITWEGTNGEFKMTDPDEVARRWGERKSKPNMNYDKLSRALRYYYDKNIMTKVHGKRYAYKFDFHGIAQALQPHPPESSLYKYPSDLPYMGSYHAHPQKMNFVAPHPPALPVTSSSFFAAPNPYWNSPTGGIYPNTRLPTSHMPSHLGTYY
To be noted: protein: recombinant; tags: N-terminal GST; dsDNA, one strand shown. The essentials:
as §1

Another experiment concerns the target ELF1 (Homo sapiens, UniProt P32519 1-619). To be noted: protein: recombinant; tags: N-terminal GST; dsDNA, one strand shown. The essentials:
as §1

The next experiment addresses SPI1 (Homo sapiens, UniProt P17947 1-270). As to conditions: protein: recombinant; tags: N-terminal GST; dsDNA, one strand shown. The essentials:
as §1

The target of another experiment is SPIB (Homo sapiens, UniProt Q01892 1-262). As to conditions: protein: recombinant; tags: N-terminal GST; dsDNA, one strand shown. The essentials: as §1
Chain of SPIB (Q01892 whole entry): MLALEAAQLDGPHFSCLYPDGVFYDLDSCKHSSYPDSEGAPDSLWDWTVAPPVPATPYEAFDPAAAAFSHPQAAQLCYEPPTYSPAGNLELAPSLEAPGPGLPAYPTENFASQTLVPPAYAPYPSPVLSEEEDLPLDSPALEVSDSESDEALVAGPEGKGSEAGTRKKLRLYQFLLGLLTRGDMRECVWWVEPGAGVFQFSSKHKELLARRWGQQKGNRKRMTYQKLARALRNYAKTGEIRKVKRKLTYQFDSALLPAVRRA
The next experiment concerns the target T4, ELK3 (Homo sapiens, UniProt P41970 1-407).
T4 sequence: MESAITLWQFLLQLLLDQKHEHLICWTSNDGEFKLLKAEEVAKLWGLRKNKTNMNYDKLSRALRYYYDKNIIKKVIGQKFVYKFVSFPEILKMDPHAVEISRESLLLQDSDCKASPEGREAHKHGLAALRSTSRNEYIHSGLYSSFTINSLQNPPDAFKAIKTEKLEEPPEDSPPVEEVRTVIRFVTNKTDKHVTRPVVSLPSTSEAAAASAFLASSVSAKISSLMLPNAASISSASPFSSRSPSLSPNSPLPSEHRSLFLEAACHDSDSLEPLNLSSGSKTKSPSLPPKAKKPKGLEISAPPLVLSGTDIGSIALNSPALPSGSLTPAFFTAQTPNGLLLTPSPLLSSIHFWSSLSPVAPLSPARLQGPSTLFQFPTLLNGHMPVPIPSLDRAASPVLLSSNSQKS
To be noted: protein: recombinant; tags: N-terminal GST; dsDNA, one strand shown. The essentials:
as §1

A further experiment has as its target T5, FEV (Homo sapiens, UniProt Q99581 1-238).
T5 sequence: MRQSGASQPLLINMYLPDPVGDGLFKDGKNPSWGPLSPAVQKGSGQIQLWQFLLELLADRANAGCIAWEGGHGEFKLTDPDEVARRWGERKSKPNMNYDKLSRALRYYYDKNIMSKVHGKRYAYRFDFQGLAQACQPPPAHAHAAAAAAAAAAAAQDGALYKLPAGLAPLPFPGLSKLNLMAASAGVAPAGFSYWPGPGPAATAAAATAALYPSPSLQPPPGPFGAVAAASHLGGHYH
To be noted: protein: recombinant; tags: N-terminal GST; dsDNA, one strand shown. The essentials:
as §1

For another experiment, the target named is HSF1 (Homo sapiens, UniProt Q00613 1-529). As to conditions: protein: recombinant; tags: N-terminal GST; chain copies: 3; dsDNA, one strand shown. The essentials: as §1
Chain of HSF1 (Q00613 whole entry): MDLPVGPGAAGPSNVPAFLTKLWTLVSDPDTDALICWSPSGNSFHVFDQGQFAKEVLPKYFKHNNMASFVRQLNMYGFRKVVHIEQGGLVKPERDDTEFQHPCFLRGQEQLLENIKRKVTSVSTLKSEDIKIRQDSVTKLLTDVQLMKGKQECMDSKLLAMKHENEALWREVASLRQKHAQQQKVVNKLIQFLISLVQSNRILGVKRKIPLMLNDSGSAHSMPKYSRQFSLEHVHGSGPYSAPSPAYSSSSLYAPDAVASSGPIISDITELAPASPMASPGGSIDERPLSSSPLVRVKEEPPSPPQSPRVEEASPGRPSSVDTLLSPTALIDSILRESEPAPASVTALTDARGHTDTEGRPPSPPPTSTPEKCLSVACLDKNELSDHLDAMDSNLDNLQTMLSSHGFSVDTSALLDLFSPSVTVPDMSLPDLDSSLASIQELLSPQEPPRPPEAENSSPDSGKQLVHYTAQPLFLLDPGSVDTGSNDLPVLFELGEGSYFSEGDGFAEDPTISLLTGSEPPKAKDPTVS
The target in a further experiment is T6, ETV2 (Homo sapiens, UniProt O00321 1-342).
T6 sequence: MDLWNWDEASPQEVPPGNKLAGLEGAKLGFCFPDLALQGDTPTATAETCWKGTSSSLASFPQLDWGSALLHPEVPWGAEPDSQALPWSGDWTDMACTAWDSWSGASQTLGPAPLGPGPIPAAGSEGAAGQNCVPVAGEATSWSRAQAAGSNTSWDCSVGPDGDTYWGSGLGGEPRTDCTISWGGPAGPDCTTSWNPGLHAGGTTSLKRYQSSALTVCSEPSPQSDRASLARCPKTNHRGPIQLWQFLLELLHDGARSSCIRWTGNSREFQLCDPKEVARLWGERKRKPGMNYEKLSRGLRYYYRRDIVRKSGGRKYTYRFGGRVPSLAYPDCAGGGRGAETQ
As to conditions: protein: recombinant; tags: N-terminal GST; dsDNA, one strand shown. The essentials:
as §1

The next experiment addresses T7, ELF3 (Homo sapiens, UniProt P78545 1-371).
T7 sequence: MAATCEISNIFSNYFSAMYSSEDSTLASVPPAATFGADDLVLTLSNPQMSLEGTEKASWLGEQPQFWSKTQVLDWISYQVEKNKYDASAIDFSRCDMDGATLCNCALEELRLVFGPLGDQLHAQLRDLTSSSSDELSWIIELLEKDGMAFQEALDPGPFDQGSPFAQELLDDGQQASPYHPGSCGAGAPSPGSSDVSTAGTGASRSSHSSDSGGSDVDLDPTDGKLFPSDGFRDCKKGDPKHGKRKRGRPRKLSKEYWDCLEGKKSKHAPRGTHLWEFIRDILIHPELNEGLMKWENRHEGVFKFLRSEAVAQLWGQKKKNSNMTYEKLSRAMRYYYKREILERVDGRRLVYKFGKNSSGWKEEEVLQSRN
As to conditions: protein: recombinant; tags: N-terminal GST; dsDNA, one strand shown. The essentials:
as §1

The target in another experiment is CRX (Homo sapiens, UniProt O43186 1-299). As to conditions: protein: recombinant; tags: N-terminal GST; dsDNA, one strand shown. The essentials: as §1
Chain of CRX (O43186 whole entry): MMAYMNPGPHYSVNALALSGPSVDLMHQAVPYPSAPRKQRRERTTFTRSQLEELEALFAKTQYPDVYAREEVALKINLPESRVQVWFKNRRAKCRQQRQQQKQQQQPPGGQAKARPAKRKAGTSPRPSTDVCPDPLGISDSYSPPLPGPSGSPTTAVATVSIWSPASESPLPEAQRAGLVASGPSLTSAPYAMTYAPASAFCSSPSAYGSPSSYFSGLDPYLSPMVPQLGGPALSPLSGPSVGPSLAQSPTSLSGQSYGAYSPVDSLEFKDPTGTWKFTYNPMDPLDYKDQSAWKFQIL
The next experiment addresses ETV1 (Homo sapiens, UniProt P50549 1-477). To be noted: protein: recombinant; tags: N-terminal GST; dsDNA, one strand shown. The essentials: as §1
The next experiment deals with T8, ERF (Homo sapiens, UniProt P50548 1-548).
T8 sequence: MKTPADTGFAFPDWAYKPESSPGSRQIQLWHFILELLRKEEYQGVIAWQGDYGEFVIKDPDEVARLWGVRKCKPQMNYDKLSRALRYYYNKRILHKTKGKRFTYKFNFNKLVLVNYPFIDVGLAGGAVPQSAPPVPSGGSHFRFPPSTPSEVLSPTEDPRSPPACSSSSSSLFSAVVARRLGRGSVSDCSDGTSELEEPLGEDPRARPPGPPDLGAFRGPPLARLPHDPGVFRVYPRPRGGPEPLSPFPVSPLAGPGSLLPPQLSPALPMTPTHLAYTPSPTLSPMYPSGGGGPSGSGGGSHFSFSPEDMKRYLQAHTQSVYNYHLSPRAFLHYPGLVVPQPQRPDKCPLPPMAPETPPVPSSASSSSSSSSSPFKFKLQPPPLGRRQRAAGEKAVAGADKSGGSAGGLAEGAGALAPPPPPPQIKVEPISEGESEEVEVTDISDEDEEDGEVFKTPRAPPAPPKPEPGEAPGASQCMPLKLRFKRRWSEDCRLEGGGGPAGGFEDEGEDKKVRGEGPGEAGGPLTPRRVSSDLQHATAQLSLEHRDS
As to conditions: protein: recombinant; tags: N-terminal GST; dsDNA, one strand shown. The essentials:
as §1

Another experiment addresses T9, ETV3L (Homo sapiens, UniProt Q6ZN32 1-361).
T9 sequence: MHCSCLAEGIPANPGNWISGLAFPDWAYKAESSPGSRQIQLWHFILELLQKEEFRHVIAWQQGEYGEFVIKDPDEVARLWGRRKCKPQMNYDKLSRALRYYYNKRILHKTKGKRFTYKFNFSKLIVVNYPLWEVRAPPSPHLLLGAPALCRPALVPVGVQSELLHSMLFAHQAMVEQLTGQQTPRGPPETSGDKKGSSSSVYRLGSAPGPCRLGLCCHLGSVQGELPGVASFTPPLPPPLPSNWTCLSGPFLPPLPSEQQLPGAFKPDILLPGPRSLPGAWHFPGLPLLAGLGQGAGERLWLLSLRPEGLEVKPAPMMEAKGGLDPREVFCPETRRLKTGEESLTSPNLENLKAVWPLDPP
As to conditions: protein: recombinant; tags: N-terminal GST; dsDNA, one strand shown. The essentials:
as §1

The target in a further experiment is T10, ETV3 (Homo sapiens, UniProt P41162-2 1-143).
T10 sequence: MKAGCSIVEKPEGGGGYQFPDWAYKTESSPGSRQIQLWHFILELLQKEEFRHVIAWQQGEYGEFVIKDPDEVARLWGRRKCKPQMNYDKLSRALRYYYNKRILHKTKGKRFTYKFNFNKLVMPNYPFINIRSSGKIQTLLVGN
To be noted: protein: recombinant; tags: N-terminal GST; dsDNA, one strand shown. The essentials:
as §1

For a further experiment, the target named is ETV6 (Homo sapiens, UniProt P41212 1-452). As to conditions: protein: recombinant; tags: N-terminal GST; dsDNA, one strand shown. The essentials:
as §1

The source of these data is PMC7862700, “An all-to-all approach to the identification of sequence-specific readers for epigenetic DNA modifications on cytosine”.

Chain of ETV1 (P50549 whole entry): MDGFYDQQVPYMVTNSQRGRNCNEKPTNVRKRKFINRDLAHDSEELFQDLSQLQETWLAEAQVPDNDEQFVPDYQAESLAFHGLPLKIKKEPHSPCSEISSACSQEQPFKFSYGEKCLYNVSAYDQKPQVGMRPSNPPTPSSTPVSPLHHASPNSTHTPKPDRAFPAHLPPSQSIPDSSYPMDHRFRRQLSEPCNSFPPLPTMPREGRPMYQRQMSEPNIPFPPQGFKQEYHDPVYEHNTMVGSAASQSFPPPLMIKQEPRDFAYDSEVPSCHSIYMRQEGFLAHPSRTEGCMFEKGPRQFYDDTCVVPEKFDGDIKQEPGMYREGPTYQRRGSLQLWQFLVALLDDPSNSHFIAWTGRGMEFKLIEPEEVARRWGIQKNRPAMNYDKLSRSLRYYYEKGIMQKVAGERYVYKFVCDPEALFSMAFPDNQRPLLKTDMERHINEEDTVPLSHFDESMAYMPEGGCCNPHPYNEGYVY
Chain of ELF1 (P32519 whole entry): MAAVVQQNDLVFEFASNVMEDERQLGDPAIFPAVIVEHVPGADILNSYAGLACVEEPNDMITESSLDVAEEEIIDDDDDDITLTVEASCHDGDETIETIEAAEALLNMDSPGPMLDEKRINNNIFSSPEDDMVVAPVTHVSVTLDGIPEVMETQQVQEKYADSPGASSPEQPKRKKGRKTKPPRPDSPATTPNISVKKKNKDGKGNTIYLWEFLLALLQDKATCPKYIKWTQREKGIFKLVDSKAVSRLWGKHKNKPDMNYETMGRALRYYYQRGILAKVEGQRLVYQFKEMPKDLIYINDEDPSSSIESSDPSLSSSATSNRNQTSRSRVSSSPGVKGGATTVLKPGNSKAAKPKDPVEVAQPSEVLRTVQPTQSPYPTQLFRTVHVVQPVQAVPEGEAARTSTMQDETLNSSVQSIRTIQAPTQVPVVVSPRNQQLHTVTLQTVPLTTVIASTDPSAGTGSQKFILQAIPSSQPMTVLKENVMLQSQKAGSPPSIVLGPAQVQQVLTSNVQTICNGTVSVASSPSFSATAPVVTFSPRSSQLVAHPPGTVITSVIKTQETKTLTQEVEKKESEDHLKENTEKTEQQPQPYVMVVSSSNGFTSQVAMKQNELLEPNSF
Chain of ETV6 (P41212 whole entry): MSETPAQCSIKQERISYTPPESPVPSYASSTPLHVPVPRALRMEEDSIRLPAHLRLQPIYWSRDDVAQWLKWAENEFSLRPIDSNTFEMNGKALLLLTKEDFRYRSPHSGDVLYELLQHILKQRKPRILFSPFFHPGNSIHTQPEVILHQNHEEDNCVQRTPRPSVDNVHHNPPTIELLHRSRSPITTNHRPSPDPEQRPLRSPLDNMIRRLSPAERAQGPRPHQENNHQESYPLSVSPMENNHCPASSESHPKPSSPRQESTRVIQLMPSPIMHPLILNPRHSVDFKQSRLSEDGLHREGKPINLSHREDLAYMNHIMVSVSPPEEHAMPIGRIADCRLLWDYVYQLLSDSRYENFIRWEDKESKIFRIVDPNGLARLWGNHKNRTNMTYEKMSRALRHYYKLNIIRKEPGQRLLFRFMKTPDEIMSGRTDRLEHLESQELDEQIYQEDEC

In the case of TCTGGA, the binding signal in the experiment with FLI1 is 1.02 fold enrichment (6-mer frequency, TF over GST control); with GABPA, 1.05 fold enrichment (6-mer frequency, TF over GST control); with ERG, 1.04 fold enrichment (6-mer frequency, TF over GST control); in the experiment with ELF1, 1.01 fold enrichment (6-mer frequency, TF over GST control); with SPI1, 1.01 fold enrichment (6-mer frequency, TF over GST control); in the experiment with SPIB it was 1.01 fold enrichment (6-mer frequency, TF over GST control). The binding signal with ELK3 was 1.2 fold enrichment (6-mer frequency, TF over GST control); with FEV it was 1.08 fold enrichment (6-mer frequency, TF over GST control); with HSF1 it was 3.75 fold enrichment (6-mer frequency, TF over GST control); with ETV2, 1.15 fold enrichment (6-mer frequency, TF over GST control); with ELF3 it was 1.06 fold enrichment (6-mer frequency, TF over GST control); with CRX, 1.72 fold enrichment (6-mer frequency, TF over GST control). In addition, the binding signal with ETV1 is 1.2 fold enrichment (6-mer frequency, TF over GST control); with ERF, 1.06 fold enrichment (6-mer frequency, TF over GST control); with ETV3L it was 1.1 fold enrichment (6-mer frequency, TF over GST control); with ETV3, 1.05 fold enrichment (6-mer frequency, TF over GST control); with ETV6, 1.07 fold enrichment (6-mer frequency, TF over GST control).
